“And” between values parts separate entries of the source, which are not always exact repeats. Equal values may be shown once. Results filed as inconclusive are left out. A number with no mark means an inactive call. The source made the active and inactive calls. Calls come from the whole dose curve; as a rule, active = well fitted curve in the direction sought with a large enough effect; inconclusive = small, poorly fitted or top-dose-only effect, or another doubt; inactive = no such curve, though single readings can be large or run the other way.
% is set by controls: 0 for no effect and ±100 for the full control effect; potency is the fitted concentration of half-maximal effect.

The assay is described as follows: qHTS Assay for Identifying Gametocytocidal Compounds (AID 743244).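 For max response: actives lower the fluorescent signal which means gametocytes are killed.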 To be noted: P. falciparum 3D7 stage III-V gametocytes, alamarBlue, 72 h; max response: stronger effect = lower value. The essentials:
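Late gametocytes (III–V), P. falciparum 3D7; 72 h drug, then 24 h alamarBlue; resazurin reduction read by fluorescence.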
On the technique in general: Quantitative high-throughput screening tests each substance at several concentrations.
With `Cc1ccc(C(=O)Nc2ccc(CN3CCN(C)CC3)c(C(F)(F)F)c2)cc1C#Cc1cnc2cccnn12`, the Potency is 18.7 µM (active).

For the compound `CNC(=O)c1cc(Oc2ccc(NC(=O)Nc3cc(C(C)(C)C)nn3-c3ccc4ncccc4c3)c(F)c2)ccn1`, the max response was -28.6%.

Regarding `COc1cc2c(Oc3ccc4[nH]c(C)cc4c3F)ncnc2cc1OCCCN1CCCC1`, the Potency was 18.7 µM (active).

Consider `CC(C)c1ccc(Cn2ccc3c4c(N)nc(NC5CC5)nc4ccc32)cc1`, for which the Potency is 14.8 µM (active).

Turning to `C1=CCOCc2cc(ccc2OCCN2CCCC2)Nc2nccc(n2)-c2cccc(c2)OCC1`, the max response was 17.1%.

Regarding `CCN1CCN(Cc2ccc(-c3cc4c(N[C@H](C)c5ccccc5)ncnc4[nH]3)cc2)CC1`, the Potency was 23.5 µM (active).

`C[C@@H](Oc1cc(-n2cnc3ccc(CN4CCN(C)CC4)cc32)sc1C(N)=O)c1ccccc1C(F)(F)F`: the Potency is 18.7 µM (active).

On to `NC(=O)Nc1cc(-c2cccc(F)c2)sc1C(=O)N[C@H]1CCCNC1`, for which the Potency was 18.7 µM (active).

For the compound `COc1ccc(CC2c3cc(OC)c(OC)cc3CC[N+]2(C)CCC(=O)OCCCCCOC(=O)CC[N+]2(C)CCc3cc(OC)c(OC)cc3C2Cc2ccc(OC)c(OC)c2)cc1OC` (stereo unspecified), the max response was 8.81%.

As to `Cc1cc(Nc2cc(N3CCN(C)CC3)nc(Sc3ccc(NC(=O)C4CC4)cc3)n2)n[nH]1`, the Potency is 23.5 µM (active).

With `CC(C)(C)c1cnc(CSc2cnc(NC(=O)C3CCNCC3)s2)o1`, the Potency was 4.18 µM (active).

For the compound `CN(C)CC=CC(=O)Nc1cc2c(Nc3ccc(F)c(Cl)c3)ncnc2cc1O[C@H]1CCOC1`, the Potency is 0.935 µM (active).

As for `CC[C@H](CO)Nc1nc(NCc2ccccc2)c2ncn(C(C)C)c2n1`, the max response is -4.23%.

As for `C[C@@H](Oc1cc(-c2cnn(C3CCNCC3)c2)cnc1N)c1c(Cl)ccc(F)c1Cl`, the Potency was 7.43 µM (active).

For the compound `O=c1c2ccccc2nc2n1CCc1c-2[nH]c2ccccc12`, the max response was 16.8%.

On to `Cc1nc2ccc(CN(C)c3ccc(C(=O)N[C@@H](CCC(=O)O)C(=O)O)s3)cc2c(=O)[nH]1`, for which the max response was 16% and -8.64%.

(Values after PubChem BioAssay (NCATS).)
